Results published in PubChem BioAssay (NCATS).
Records with an inconclusive call do not appear. Calls of active or inactive are those of the source. Calls come from the whole dose curve; as a rule, active = well fitted curve in the direction sought with a large enough effect; inconclusive = small, poorly fitted or top-dose-only effect, or another doubt; inactive = no such curve, though single readings can be large; an effect the other way counts as inactive or inconclusive.

Tests used:
[1] = target: Rap guanine nucleotide exchange factor 3 (Homo sapiens) (UniProt O95398); assay: Confirmatory qHTS for antagonist of cAMP-regulated guanine nucleotide exchange factor 3 (EPAC1) (AID 1645880); note: nearly all actives have a fitted effect of over 55% in size; note: potency is the fitted concentration of half-maximal effect
Chain of Rap guanine nucleotide exchange factor 3 (Homo sapiens) (O95398 whole entry, looked up): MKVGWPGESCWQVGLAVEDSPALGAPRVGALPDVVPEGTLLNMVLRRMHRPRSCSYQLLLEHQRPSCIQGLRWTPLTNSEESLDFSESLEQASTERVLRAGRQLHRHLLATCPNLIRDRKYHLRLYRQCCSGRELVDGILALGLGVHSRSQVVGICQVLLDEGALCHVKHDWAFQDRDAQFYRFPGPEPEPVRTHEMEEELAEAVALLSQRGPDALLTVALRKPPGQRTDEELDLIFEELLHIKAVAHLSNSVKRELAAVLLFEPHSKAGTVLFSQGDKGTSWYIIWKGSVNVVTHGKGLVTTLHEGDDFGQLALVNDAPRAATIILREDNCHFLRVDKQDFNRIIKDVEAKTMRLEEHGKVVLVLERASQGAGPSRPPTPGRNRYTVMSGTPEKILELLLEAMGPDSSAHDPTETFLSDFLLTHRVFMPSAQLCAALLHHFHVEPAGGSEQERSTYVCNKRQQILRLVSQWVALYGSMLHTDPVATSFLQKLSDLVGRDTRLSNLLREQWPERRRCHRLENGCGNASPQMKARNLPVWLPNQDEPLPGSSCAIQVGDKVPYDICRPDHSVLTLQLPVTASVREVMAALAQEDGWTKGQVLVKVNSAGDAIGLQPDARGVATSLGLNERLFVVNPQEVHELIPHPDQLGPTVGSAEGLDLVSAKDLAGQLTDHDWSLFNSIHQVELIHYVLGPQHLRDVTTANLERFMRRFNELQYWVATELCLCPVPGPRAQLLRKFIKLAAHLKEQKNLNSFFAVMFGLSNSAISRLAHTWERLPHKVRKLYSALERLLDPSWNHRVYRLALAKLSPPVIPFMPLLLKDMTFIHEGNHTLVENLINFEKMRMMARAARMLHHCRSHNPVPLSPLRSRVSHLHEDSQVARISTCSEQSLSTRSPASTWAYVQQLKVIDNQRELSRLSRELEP
In short: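 Released BODIPY-GDP fluoresces less than Rap1-bound BODIPY-GDP; the signal is followed at 480/540 nm at 5-min intervals over 30 min, after 5 min at room temperature. Reactions contain 100 nM EPAC1, 250 nM RAP1B-BODIPY-GDP and 50 uM GDP; results are normalized to ATA and DMSO.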

[2] = target: Rap guanine nucleotide exchange factor 3 (Homo sapiens) (UniProt O95398); assay: Confirmatory qHTS for agonist of cAMP-regulated guanine nucleotide exchange factor 3 (EPAC1) (AID 1645881);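 note: EPAC1 catalysed release of BODIPY-GDP from Rap1B seen as fluorescence loss; 100% = effect of cAMP agonist control; nearly all actives have a fitted effect of over 75% in size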
[3] = target: Rap guanine nucleotide exchange factor 4 (Homo sapiens) (UniProt Q8WZA2); assay: Confirmatory qHTS for agonist of cAMP-regulated guanine nucleotide exchange factor 4 (EPAC2) (AID 1645884);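 note: nucleotide exchange releases bodipy-GDP from Rap1 and this lowers its fluorescence; % is set by controls: 0 for no effect and ±100 for the full control effect; nearly all actives have a fitted effect of over 65% in size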
Chain of Rap guanine nucleotide exchange factor 4 (Homo sapiens) (Q8WZA2 whole entry, looked up): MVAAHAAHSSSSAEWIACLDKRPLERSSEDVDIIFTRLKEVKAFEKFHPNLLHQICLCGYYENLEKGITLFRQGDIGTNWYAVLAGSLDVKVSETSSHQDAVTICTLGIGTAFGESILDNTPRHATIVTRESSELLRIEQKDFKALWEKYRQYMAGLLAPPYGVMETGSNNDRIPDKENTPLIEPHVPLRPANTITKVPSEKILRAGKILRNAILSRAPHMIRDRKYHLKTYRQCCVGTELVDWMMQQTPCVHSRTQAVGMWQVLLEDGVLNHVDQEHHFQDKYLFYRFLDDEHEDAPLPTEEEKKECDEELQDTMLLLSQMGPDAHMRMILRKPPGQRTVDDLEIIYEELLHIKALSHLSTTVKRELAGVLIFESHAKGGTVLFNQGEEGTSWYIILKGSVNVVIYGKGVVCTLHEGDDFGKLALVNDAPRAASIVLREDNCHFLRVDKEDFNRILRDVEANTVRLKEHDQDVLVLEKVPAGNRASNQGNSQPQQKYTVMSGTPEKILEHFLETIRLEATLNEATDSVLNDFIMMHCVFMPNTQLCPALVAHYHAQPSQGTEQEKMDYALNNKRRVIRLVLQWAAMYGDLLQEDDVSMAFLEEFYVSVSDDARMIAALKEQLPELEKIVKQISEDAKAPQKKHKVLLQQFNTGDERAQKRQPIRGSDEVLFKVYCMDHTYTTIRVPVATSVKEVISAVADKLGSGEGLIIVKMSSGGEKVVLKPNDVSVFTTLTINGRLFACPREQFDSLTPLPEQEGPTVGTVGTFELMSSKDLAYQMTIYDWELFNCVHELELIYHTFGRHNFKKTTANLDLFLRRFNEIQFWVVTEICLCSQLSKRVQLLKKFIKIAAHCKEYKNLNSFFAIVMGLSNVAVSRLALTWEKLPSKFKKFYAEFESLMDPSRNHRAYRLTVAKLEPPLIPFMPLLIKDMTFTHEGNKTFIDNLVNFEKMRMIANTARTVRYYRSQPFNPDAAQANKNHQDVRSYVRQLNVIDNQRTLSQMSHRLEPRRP

[4] = target: Rap guanine nucleotide exchange factor 4 (Homo sapiens) (UniProt Q8WZA2); assay: Confirmatory qHTS for antagonist of cAMP-regulated guanine nucleotide exchange factor 4 (EPAC2) (AID 1645885); note: nearly all actives have a fitted effect of over 25% in size; note: potency is the fitted concentration of half-maximal effect; for activity change, negative = inhibition: % is set by controls: 0 for no effect and ±100 for the full control effect
[5] = target: Rap guanine nucleotide exchange factor 3 (Homo sapiens) (UniProt O95398); assay: Counterscreen qHTS for antagonist of cAMP-regulated guanine nucleotide exchange factor 3 (EPAC1) (AID 1645888); note: % of control where 0% means no effect
In short: (§1)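 Rap1B-BODIPY-GDP 250 nM + GDP 50 uM; cpds 7-pt, final 9.74 nM–152 uM (activator mode) or from 7.32 nM upwards (inhibitor mode); RT; FI 480/540 nm at 5 and 30 min, then ± cAMP, reread.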

[6] = target: Rap guanine nucleotide exchange factor 3 (Homo sapiens) (UniProt O95398); assay: Counterscreen qHTS for agonist of cAMP-regulated guanine nucleotide exchange factor 3 (EPAC1) (AID 1645889); note: % of control where 0% means no effect; nearly all actives have a fitted effect of over 40% in size
In short: as §1

C=CCn1c(-c2ccc(S(=O)(=O)N3CCOCC3)cc2)csc1=Nc1ccccc1
inactive: Potency [1] | Potency [2] | Potency [3] | Potency [4] | Potency [5]

COc1ccc(C2=NN(c3nc4ccccc4s3)C(=O)C2)cc1
active: Potency [1] 75.7 µM
inactive: Potency [2] | Potency [3] | Potency [4] | Potency [5]

COc1ccc(NC(=O)c2c(-c3ccccc3)c(-c3ccccc3)nn(C)c2=O)cc1OC
inactive: Potency [1] | Potency [2] | Potency [3] | Potency [4] | Potency [5]

COc1cc(/C=C2\SC(=S)N(NS(=O)(=O)c3ccc(C)cc3)C2=O)ccc1O
active: Potency [1] 22.4 µM
inactive: Potency [2] | activation [3] 2.55% [at 17.1 µM, percent relative to cAMP agonist control] | Potency [4] | activity change, negative = inhibition [5] -2.35% [at 30.8 µM]

CC1(C(=O)Nc2ccc(Cl)cc2)Cc2c(-c3cccc(C(N)=O)c3)ccnc2O1 (stereo not given)
inactive: Potency [1] | Potency [2] | activation [3] 9.22% [at 17.1 µM, percent relative to cAMP agonist control] | Potency [4] | activity change, negative = inhibition [5] 3.15% [at 30.8 µM]

Cc1c(C(=O)NCCO)sc2nc3n(c(=O)c12)CCC3
inactive: Potency [1] | Potency [2] | Potency [3] | Potency [4] | Potency [5]

OC1(c2ccccc2)CC(c2ccccc2)c2ccccc2O1 (stereo not given)
inactive: Potency [1] | Potency [2] | activation [3] 1.28% [at 17.1 µM, percent relative to cAMP agonist control] | Potency [4] | activity change, negative = inhibition [5] -2.96% [at 30.8 µM]

CCc1cccc2c(C(=O)COC(=O)c3nccnc3N)c[nH]c12
inactive: Potency [1] | Potency [2] | Potency [3] | Potency [4] | Potency [5]

Clc1ccc(CSc2nnc(-c3ccncc3)s2)cc1
inactive: Potency [1] | Potency [2] | Potency [3] | Potency [4] | Potency [5]

CCCCOc1ccccc1Cn1c(=O)oc2ccc(C)cc21
inactive: Potency [1] | Potency [2] | Potency [3] | Potency [4] | Potency [5]

CC(=O)NC(CCS(C)(=O)=O)C(=O)Nc1cc(C)on1 (stereo not given)
inactive: Potency [1] | Potency [2] | Potency [3] | Potency [4] | Potency [5]

O=C1C=C(N2CCCCC2)c2ccccc2C1=O
inactive: Potency [2] | activation [3] 2.92% [at 17.1 µM, percent relative to cAMP agonist control] | Potency [4] | activity change, negative = inhibition [5] -3.66% [at 30.8 µM]
active: Potency [1] 25.1 µM

COc1ccc(S(=O)(=O)N2C(=O)/C(=C3\SC(N)=NC3=O)c3ccccc32)cc1
inactive: Potency [1] | Potency [2] | Potency [3] | Potency [4] | Potency [5]

Cc1cc(Nc2ccccc2)n(-c2nc3ccccc3[nH]2)n1
inactive: Potency [1] | Potency [2] | activation [3] 5.09% [at 17.1 µM, percent relative to cAMP agonist control] | Potency [4] | activity change, negative = inhibition [5] -0.198% [at 30.8 µM]

CCOc1cc(/C=C2\SC(=S)N(NS(=O)(=O)c3ccccc3)C2=O)ccc1O
inactive: Potency [2] | Potency [3] | Potency [5]
active: Potency [1] 33.8 µM | Potency [4] 42.6 µM

CCOc1cc(/C=C2\C(=N)N3N=C(S(C)(=O)=O)SC3=NC2=O)ccc1OCCOc1cccc(OC)c1
inactive: Potency [2] | Potency [3] | Potency [4] | Potency [5]
active: Potency [1] 19 µM

CCOc1ccc(CCNc2ncnc3onc(-c4ccc(Cl)cc4)c23)cc1OCC
inactive: Potency [1] | Potency [2] | Potency [3] | Potency [4] | Potency [5]

COC(=O)c1cc(NC(=O)CC2C(=O)OCCN2Cc2ccccc2)cc(C(=O)OC)c1 (stereo not given)
inactive: Potency [1] | Potency [2] | Potency [3] | Potency [4] | Potency [5]

Cc1ccc2oc(=O)c3cnn(CC(=O)NCCCOC(C)C)c3c2c1
inactive: Potency [1] | Potency [2] | Potency [3] | Potency [4] | Potency [5]

CC(/C=C1\SC(=S)N(NS(=O)(=O)c2ccc(C)cc2)C1=O)=C\c1ccccc1
active: Potency [1] 26.9 µM | Potency [4] 47.8 µM
inactive: Potency [2] | Potency [3] | Potency [5]

COc1cc(CNn2cnnc2)ccc1OCC(=O)NC(C)(C)C
inactive: Potency [1] | Potency [2] | Potency [3] | Potency [4] | Potency [5]

Cc1cc(C)cc(NC(=O)N2CCC(CN3CCc4ccccc4C3)CC2)c1
inactive: Potency [1] | Potency [2] | Potency [3] | Potency [4] | Potency [5]

CCc1nn2c(-c3ccccc3OC)ccnc2c1-c1ccccc1
inactive: Potency [1] | Potency [2] | Potency [3] | outcome [4] inactive [at 12.7 µM] | Potency [5]

CCOc1ccc(S(=O)(=O)n2ccc(C)n2)c2ccccc12
inactive: Potency [1] | Potency [2] | Potency [3] | Potency [4] | Potency [5]

CCC(=O)N1N=C(c2cccs2)CC1c1ccc(OC)cc1 (stereo not given)
inactive: Potency [1] | Potency [2] | Potency [3] | Potency [4] | Potency [5]

Cn1cc(C(c2ccccc2)c2ccc(Cl)s2)c2ccccc21 (stereo not given)
inactive: Potency [1] | Potency [2] | Potency [3] | Potency [4] | Potency [5]

Cc1ccc(S(=O)(=O)N2CCCCC2c2cccnc2)c(C)c1C (stereo not given)
inactive: Potency [1] | Potency [2] | activation [3] 14.9% [at 17.1 µM, percent relative to cAMP agonist control] | Potency [4] | activity change, negative = inhibition [5] 2.73% [at 30.8 µM]

CCOC(=O)C1=C(CSc2nc3ccccc3s2)NC(=O)NC1c1ccc(OC)cc1 (stereo not given)
inactive: Potency [1] | Potency [2] | Potency [3] | outcome [4] inactive; activator; fitted 0.12 uM [at 12.7 µM] | Potency [5]

COc1ccc(CCNC(=O)CSc2nc3nc(C)c(Cc4ccc(C)cc4)c(C)n3n2)cc1OC
inactive: Potency [1] | Potency [2] | Potency [3] | Potency [4] | Potency [5]

CC1CN(C(=O)N2CCOCC2)CCN1C(=O)N1CCOCC1 (stereo not given)
inactive: Potency [1] | Potency [2] | Potency [3] | Potency [4] | Potency [5]

Cc1cc(C)cc(C(O)c2ncc(-c3ccccc3Cl)[nH]2)c1 (stereo not given)
inactive: Potency [1] | Potency [2] | activation [3] 2.23% [at 17.1 µM, percent relative to cAMP agonist control] | Potency [4] | activity change, negative = inhibition [5] -7.63% [at 30.8 µM]

CNc1ccc(Br)cc(C(=O)/C=C/c2ccc(Cl)cc2Cl)c1=O
active: Potency [1] 12 µM
inactive: Potency [2] | Potency [3] | Potency [4] | Potency [5]

CC[C@H]1C(c2ccc(F)cc2)=NN(c2ccccc2)[C@@H]1CO
inactive: Potency [1] | Potency [2] | activation [3] 4.16% [at 17.1 µM, percent relative to cAMP agonist control] | Potency [4] | activity change, negative = inhibition [5] -6.73% [at 30.8 µM]

c1ccc(CN(Cc2ccccc2)c2c3c(nc4ncnn24)CCC3)cc1
inactive: Potency [1] | Potency [2] | Potency [3] | Potency [4] | Potency [5]

O=C(CN(c1ccc(Cl)c(C(F)(F)F)c1)S(=O)(=O)c1ccccc1)N1CCc2ccccc2C1
inactive: Potency [1] | Potency [2] | Potency [3] | Potency [4] | Potency [5] | Potency [6]

CC(=O)N1CCN(C(=O)COc2ccc(Br)cc2)CC1
inactive: Potency [1] | Potency [2] | Potency [3] | Potency [4] | Potency [5] | Potency [6]

CC(=O)Nc1ccc(Nc2nc3ccccc3nc2NS(=O)(=O)c2ccc(Cl)c([N+](=O)[O-])c2)cc1
inactive: Potency [2] | activation [3] -3.97% [at 17.1 µM, percent relative to cAMP agonist control] | Potency [4] | activity change, negative = inhibition [5] -36.3% [at 30.8 µM] | activation [6] 21.8% [at 30.8 µM]
active: Potency [1] 50.1 µM

COc1ccc(C(C#N)=Cc2cccc(OC)c2OC)cc1
inactive: Potency [1] | Potency [2] | Potency [3] | Potency [5] | Potency [6]
active: Potency [4] 16.9 µM

COc1ccc(N2CCN(C(=O)CCc3ccccc3OC)CC2)cc1
inactive: Potency [1] | Potency [2] | Potency [3] | Potency [4] | Potency [5] | Potency [6]
